Experimental data as given in PubChem BioAssay.
A number with no mark means an inactive call. No rule for the calls is given here.

Target: Pantothenate synthetase (Mycobacterium tuberculosis (strain ATCC 25618 / H37Rv)) (UniProt P9WIL5)
Test: Recombinant Mtb pantothenate synthetase (PanC) inhibitors, coupled enzyme, confirmatory (AID 375);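 also: 0% = full reaction with vehicle and 100% = no enzyme background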
Details: coupled enzyme assay; at 10 µM, hits give high values

Chain of Pantothenate synthetase (Mycobacterium tuberculosis (strain ATCC 25618 / H37Rv)) (P9WIL5 whole entry, looked up): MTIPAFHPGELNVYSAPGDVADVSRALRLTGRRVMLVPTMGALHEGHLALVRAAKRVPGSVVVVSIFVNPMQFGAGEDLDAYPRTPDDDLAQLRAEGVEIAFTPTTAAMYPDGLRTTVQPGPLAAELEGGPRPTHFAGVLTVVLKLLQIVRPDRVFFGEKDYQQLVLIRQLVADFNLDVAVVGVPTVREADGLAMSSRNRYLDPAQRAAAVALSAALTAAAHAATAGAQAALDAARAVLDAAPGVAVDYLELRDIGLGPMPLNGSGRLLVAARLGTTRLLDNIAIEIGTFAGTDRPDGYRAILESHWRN

Structure (SMILES) | inhibition
CCOc1cc(C2NC(=O)N(C)C(C)=C2C(=O)OC)cc(Br)c1O (configuration not stated) | 0%
Cc1cc(NS(=O)(=O)c2ccc(NC(=O)C(C)N3C(=O)c4ccccc4C3=O)cc2)nc(C)n1 (configuration not stated) | 1%
OC(CCN1CCCCC1)(c1ccccc1)c1ccccc1 | 3%
Cc1cc(C)nc(N2CCC(C(=O)Nc3ccc4c(c3)CCC4)CC2)n1 | 5%
CCOC(=O)CC(=O)CSc1nc(-c2cccnc2)ccc1C#N | 0%
O=C(NCc1ccc2c(c1)OCO2)C1CCCN(S(=O)(=O)c2cccnc2)C1 (configuration not stated) | 0%
CCC1Cc2c(nc3c4c(nc(N5CCOCC5)c(C#N)c24)NC(C)=N3)O1 (configuration not stated) | 0%
O=C(OCC(=O)c1ccccc1Br)c1ccccn1 | 3%
CN(C(=O)c1ccco1)c1nnc(C23CC4CC(CC(C4)C2)C3)s1 | 0%
O=C(COc1ccccc1Cl)NCc1ccco1 | 3%
O=C(Nc1nc(-c2ccccc2)cs1)C1CCCO1 (configuration not stated) | 3%
C=C(C)Cn1c(CCNC(=O)CC)nc2ccccc21 | 0%
Cc1nc2ccc(S(=O)(=O)NC(C(=O)N3CCCC3)C(C)C)cc2s1 (configuration not stated) | 0%
Clc1ccc(C2=Nn3c(nnc3-c3n[nH]c4c3CCC4)SC2)cc1Cl | 0%
O=C(NCC(F)(F)F)Nc1cccnc1 | 7%
CCOC(=O)c1cc2c(=O)n3ccccc3nc2n(CCCOC)c1=NC(C)=O | 1%
COc1cccc(CNc2cccc3cccnc23)c1O | 0%
CCCCCc1c(O)nc(SCC(=O)NCC2CCCO2)[nH]c1=O (configuration not stated) | 6%
O=C(c1ccc2c(c1)OCCO2)C1CCN(C(=O)c2ccc(F)cc2)CC1 | 0%
Cc1noc(COc2ccccc2OCC(O)CNC(C)(C)C)n1 (configuration not stated) | 4%
CCn1c(SCC(=O)Nc2nnc(C)s2)nnc1-c1ccncc1 | 1%
Cc1ccc(NC(=O)c2ccccc2F)nc1 | 2%
